These results are taken from PubChem BioAssay (EPA / NIEHS).

Experiment [1] has as its target Nuclear respiratory factor 1 (Homo sapiens) (UniProt Q16656). Put plainly: ATG_NRF1_CIS: Attagene CIS-FACTORIAL HepG2 Assay for human Nuclear Respiratory Factor 1 (NRF1) Orphan Gene (AID 2282987). As to conditions: HepG2 NRF1 cis-element reporter, Attagene multiplex; actives raise or lower the signal. In short, it runs like this: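 Using DMSO as baseline, gain- or loss-of-signal was fitted for reporter mRNA levels in HepG2 cells transiently transfected with cis-regulated reporter units. Samples were taken 24 h after dosing and read by RT-PCR with capillary electrophoresis.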

A short description of experiment [2]: ATG_NFI_CIS: Attagene CIS-FACTORIAL HepG2 Assay for human Nuclear Factor I (NFI) (AID 2282989). The note with it: HepG2 cis-regulatory reporter, NFI response element transcription; actives raise or lower the signal. In short, it runs like this: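 Read-out: reporter mRNA via RT-PCR plus capillary electrophoresis with fluorescence detection. Transiently transfected HepG2 (endogenous TF activity on cis promoters), 24 h compound exposure; gain or loss of signal fitted against DMSO.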

The target in experiment [3] is Myc proto-oncogene protein (Homo sapiens) (UniProt P01106). Kind of experiment: ATG_Myc_CIS: Attagene CIS-FACTORIAL HepG2 Assay for human Myelocytomatosis (Myc) Proto-Oncogene Transcription Factor (AID 2282990). As to conditions: HepG2, Attagene cis-reporter transcription factor activity; actives raise or lower the signal. In a few lines:
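Cells of the HepG2 human liver line bear multiple cis-driven reporter transcription units. Reporter mRNA after 24 h exposure is reverse-transcribed, amplified, labelled and resolved by capillary electrophoresis, with gain- or loss-of-signal fitting relative to DMSO.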

Experiment [4] in a line: ATG_NF_kB_CIS: Attagene CIS-FACTORIAL HepG2 Assay for human Nuclear Factor Kappa B (NF-kB) (AID 2282991). The note with it: HepG2 Attagene cis-factorial NF-kB reporter mRNA; actives raise or lower the signal. In a few lines:
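Endpoint from a 52-component multiplexed HepG2 reporter panel: cis-regulated transcription units transiently transfected, 24 h dosing, reporter mRNA quantified by RT-PCR and capillary electrophoresis, scored as increase or decrease against DMSO.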

Experiment [5] in a line: ATG_NRF2_ARE_CIS: Attagene CIS-FACTORIAL HepG2 Assay for human Nuclear Factor Erythroid 2 Related Factor 2 (NFR2) response to Antioxidant Response Elements (ARE) (AID 2282992).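 For AC50: reporter mRNA level measured by RT-PCR and capillary electrophoresis fluorescence.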 As to conditions: HepG2 Attagene ARE/NRF2 reporter, transcription factor activity; actives raise or lower the signal. In short, it runs like this:
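HepG2 cells transiently transfected with multiplexed cis-element reporter constructs, 24 h after chemical dosing; reporter mRNA quantified by RT-PCR, fluorescent primer extension, HpaI digestion and capillary electrophoresis. Bidirectional fit relative to DMSO.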

A short description of experiment [6]: ATG_Oct_MLP_CIS: Attagene CIS-FACTORIAL HepG2 Assay for human Octamer-Binding Transcription Factor (Oct) (AID 2282993). The note with it: HepG2 Attagene cis-factorial Oct reporter, mRNA; actives raise or lower the signal. In a few lines:
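Read-out: reporter mRNA via RT-PCR plus capillary electrophoresis of 6-FAM-labelled fragments. Transiently transfected HepG2, 24 h exposure, endogenous TF activity on cis elements. Gain or loss of signal fitted relative to DMSO.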

Experiment [7] concerns the target Cellular tumor antigen p53 (Homo sapiens) (UniProt P04637). Put plainly: ATG_p53_CIS: Attagene CIS-FACTORIAL HepG2 Assay for human p53 Transcription Factor (AID 2282994). As to conditions: HepG2 p53 cis-element reporter, Attagene mRNA; actives raise or lower the signal. In a few lines:
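HepG2 cells transiently transfected with cis-regulated multiple reporter transcription units, dosed 24 h. Reporter mRNA measured by RT-PCR, 6-FAM primer extension, HpaI digestion and capillary electrophoresis; bidirectional fit relative to DMSO.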

Experiment [8] can be described thus: BSK_3C_TissueFactor: BioMAP Diversity Plus: 3C Assay for Tissue Factor Biomarker Activity (AID 2282997). The note with it: BioMAP 3C HUVEC, tissue factor biomarker readout; actives raise or lower the signal. In short, it runs like this: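 Values derive from bidirectional curve fitting against DMSO of Tissue Factor ELISA signals, taken 24 h after dosing primary human umbilical vein endothelial cells.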

Experiment [9] is described as follows: BSK_3C_uPAR: BioMAP Diversity Plus: 3C Assay for Urokinase-type plasminogen activator receptor (uPAR) Biomarker Activity (AID 2282998). As to conditions: BioMAP 3C HUVEC, uPAR biomarker ELISA; actives raise or lower the signal. In short, it runs like this: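 HUVEC primary cells; 24 h post-dose; uPAR by ELISA; gain or loss of signal fitted bidirectionally vs DMSO baseline.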

A short description of experiment [10]: BSK_3C_VCAM1: BioMAP Diversity Plus: 3C Assay for Vascular cell adhesion molecule 1 (VCAM1) Biomarker Activity (AID 2282999). As to conditions: BioMAP 3C HUVEC, VCAM1 ELISA, cytokine-stimulated; actives raise or lower the signal. In a few lines: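 Endothelial cells from human umbilical vein are treated with test chemical. At 24 h, VCAM-1 is measured by ELISA, and responses in either direction are fitted relative to DMSO.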
On the technique in general: An ELISA detects its analyte on a solid surface through an enzyme-linked reagent.

Structures are written as SMILES. Activity calls are given as the source filed them. Rule for the calls: active = hit-call score of the fitted dose curve at least 0.9, where 1 is the maximum; inactive = score below 0.9.

Myc proto-oncogene protein (Homo sapiens), sequence (P01106 whole entry, looked up): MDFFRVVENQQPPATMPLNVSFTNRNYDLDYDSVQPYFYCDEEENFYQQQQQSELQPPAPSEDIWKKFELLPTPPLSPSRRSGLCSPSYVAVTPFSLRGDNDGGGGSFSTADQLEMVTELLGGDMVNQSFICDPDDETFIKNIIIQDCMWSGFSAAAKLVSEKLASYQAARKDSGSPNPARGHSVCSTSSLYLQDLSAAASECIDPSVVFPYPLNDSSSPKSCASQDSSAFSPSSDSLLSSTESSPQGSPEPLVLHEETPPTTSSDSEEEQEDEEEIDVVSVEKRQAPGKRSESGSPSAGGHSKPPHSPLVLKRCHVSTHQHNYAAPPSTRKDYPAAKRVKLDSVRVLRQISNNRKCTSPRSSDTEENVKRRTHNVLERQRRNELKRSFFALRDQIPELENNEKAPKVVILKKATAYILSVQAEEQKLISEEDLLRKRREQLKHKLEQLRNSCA
Cellular tumor antigen p53 (Homo sapiens), sequence (P04637 whole entry, looked up): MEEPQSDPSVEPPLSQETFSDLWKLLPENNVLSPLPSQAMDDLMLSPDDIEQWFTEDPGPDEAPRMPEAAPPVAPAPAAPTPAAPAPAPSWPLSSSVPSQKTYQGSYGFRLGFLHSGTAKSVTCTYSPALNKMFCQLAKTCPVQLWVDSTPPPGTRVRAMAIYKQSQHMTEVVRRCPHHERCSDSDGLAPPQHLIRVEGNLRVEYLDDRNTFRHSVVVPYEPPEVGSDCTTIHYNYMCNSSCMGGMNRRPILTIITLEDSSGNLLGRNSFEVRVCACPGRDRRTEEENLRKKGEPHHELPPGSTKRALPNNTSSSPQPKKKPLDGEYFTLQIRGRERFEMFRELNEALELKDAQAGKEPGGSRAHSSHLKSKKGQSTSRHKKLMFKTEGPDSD
Nuclear respiratory factor 1 (Homo sapiens), sequence (Q16656 whole entry, looked up): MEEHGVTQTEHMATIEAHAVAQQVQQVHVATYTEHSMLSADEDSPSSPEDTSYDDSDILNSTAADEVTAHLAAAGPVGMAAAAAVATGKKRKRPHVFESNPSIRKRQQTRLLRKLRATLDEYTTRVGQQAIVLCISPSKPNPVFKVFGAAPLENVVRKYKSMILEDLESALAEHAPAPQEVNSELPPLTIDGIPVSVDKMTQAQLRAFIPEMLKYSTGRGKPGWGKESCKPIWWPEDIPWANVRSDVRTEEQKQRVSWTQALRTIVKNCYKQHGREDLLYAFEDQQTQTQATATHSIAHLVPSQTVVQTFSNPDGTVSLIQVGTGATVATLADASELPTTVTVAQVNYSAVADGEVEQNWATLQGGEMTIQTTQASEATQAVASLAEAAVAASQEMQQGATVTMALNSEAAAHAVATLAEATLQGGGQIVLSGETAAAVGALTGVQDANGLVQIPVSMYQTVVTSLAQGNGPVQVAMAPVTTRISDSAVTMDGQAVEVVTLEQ

In general, AC50 refers to the midpoint of the concentration-response curve, whichever way the signal moves. `CCCCC(CC)COC(=O)CC(C(=O)OCC(CC)CCCC)S(=O)(=O)O` (centres undefined): the outcome in experiment [1], in experiment [2], in experiment [3], in experiment [4], in experiment [6] and in experiment [7] was inactive. The half-maximal activity concentration (AC50) in experiment [5] was 11.1 µM (active); in experiment [8], 31.8 µM (active); in experiment [9] it was 31.1 µM (active); in [10], 38.9 µM (active).
As to `OC[C@@H](O)[C@@H](O)[C@H](O)[C@H](O)CO`, the result in [1], in [2], in [3], in experiment [4], in [5] and in [6] was inactive. Besides, the compound was classed as inactive in experiment [7], in experiment [8], in experiment [9] and in experiment [10].
`Clc1cc(Cl)c(Cl)cc1Cl`: the compound was called inactive in experiment [1], in [2], in experiment [3], in [4], in [5] and in [6]. Moreover, the call in [7], in [9] and in experiment [10] was inactive. For the same compound, the half-maximal activity concentration (AC50) in [8] is 6.33 µM (active).
As to `Cc1cccc(Nc2cc(Cl)nc(SCC(=O)O)n2)c1C`, the call in experiment [1], in experiment [2], in [3], in experiment [4], in experiment [5] and in experiment [6] was inactive. The compound was classed as inactive in [7], in [8], in experiment [9] and in experiment [10].
Take `NCC1(Cc2noc(=O)[nH]2)CCCCC1`: the compound was called inactive in experiment [1], in [2], in [3], in experiment [4], in experiment [5] and in experiment [6]. Besides, the outcome in experiment [7], in experiment [8], in experiment [9] and in experiment [10] was inactive.
Regarding `CCCCCCCCCCCC(=O)OC`, the compound was classed as inactive in experiment [1], in experiment [2], in experiment [3], in experiment [4], in experiment [5] and in [6]. The compound was called inactive in experiment [7], in experiment [8], in experiment [9] and in experiment [10].
For the compound `CC(=O)Oc1ccccc1C(=O)O`, the result in [1], in [2], in [3], in experiment [4], in experiment [7] and in experiment [8] was inactive. In addition, the outcome in experiment [9] and in experiment [10] was inactive. Besides, the AC50 is 68 µM (active) in [5] and 177 µM (active) in experiment [6].
As for `Nc1nc(N)c2nc(CNc3ccc(C(=O)N[C@@H](CCC(=O)O)C(=O)O)cc3)cnc2n1`, the outcome in experiment [1], in experiment [2], in experiment [3], in [4], in [5] and in experiment [6] was inactive. Moreover, the call in [7], in [8], in experiment [9] and in experiment [10] was inactive.
Turning to `CCCCCCOCCO`, the call in experiment [1], in experiment [2], in experiment [3], in [4], in experiment [5] and in experiment [6] was inactive. Moreover, the result in experiment [7], in experiment [8], in experiment [9] and in experiment [10] was inactive.
For the compound `Nc1ccccc1N`, the outcome in [1], in experiment [3], in experiment [4] and in [8] was inactive. Besides, the AC50 in experiment [2] was 46.1 µM (active); in [5], 9.26 µM (active); in experiment [6], 29 µM (active); in experiment [7], 32.4 µM (active); in experiment [9] it was 4.58 µM (active); in experiment [10], 11 µM (active).
In the case of `Cc1oc(-c2ccccc2)nc1CCOc1cccc2c1ccn2CCC(=O)O`, the compound was classed as inactive in experiment [1], in experiment [2], in [3], in experiment [4], in experiment [6] and in experiment [7]. Further, the outcome in experiment [8], in experiment [9] and in experiment [10] was inactive. Besides, the concentration at half-maximal activity (AC50) in [5] is 31.4 µM (active).
Turning to `Cc1ccc2ncccc2c1`, the compound was classed as inactive in experiment [1], in [2], in experiment [3], in experiment [4], in [5] and in experiment [6]. Besides, the compound was classed as inactive in [7], in [8], in experiment [9] and in experiment [10].
On to `Nc1ccc(S(=O)(=O)c2ccc(N)cc2)cc1`, for which the compound was classed as inactive in experiment [1], in experiment [2], in [3], in [4], in experiment [5] and in experiment [6]. Moreover, the call in [7], in experiment [8], in experiment [9] and in experiment [10] was inactive.
`CC1(C)NC(=O)NC1=O`: the outcome in experiment [1], in [2], in experiment [3], in experiment [4], in experiment [5] and in [6] was inactive. The outcome in experiment [7], in experiment [8], in [9] and in experiment [10] was inactive.
Consider `CCCCCC(=O)O`, for which the compound was classed as inactive in experiment [1], in experiment [2], in experiment [3], in experiment [4], in [5] and in experiment [6]. Besides, the outcome in experiment [7], in [8], in experiment [9] and in experiment [10] was inactive.
Turning to `CC=Cc1ccc(O)c(OC)c1`, the compound was called inactive in [1], in experiment [2], in [3], in [6], in experiment [7] and in experiment [8]. Further, the outcome in experiment [9] and in [10] was inactive. The AC50 in experiment [5] was 16.2 µM (active).
In the case of `FC(F)(F)C(F)(F)C(F)(F)C(F)(F)C(F)(F)C(F)(F)CCI`, the call in experiment [1], in experiment [2], in experiment [3], in experiment [5], in experiment [6] and in experiment [7] was inactive. Moreover, the outcome in experiment [8], in experiment [9] and in [10] was inactive.
Turning to `CN1CCCC1=O`, the call in experiment [1], in experiment [2], in [3], in experiment [5], in experiment [6] and in experiment [7] was inactive. In addition, the result in experiment [8], in experiment [9] and in experiment [10] was inactive.
Take `COCCOC[C@H](CC1(C(=O)NC2CCC(C(=O)O)CC2)CCCC1)C(=O)Oc1ccc2c(c1)CCC2` (some centres undefined): the call in [1], in experiment [2], in experiment [3], in [5], in experiment [6] and in experiment [7] was inactive. Moreover, the result in [8], in experiment [9] and in experiment [10] was inactive.
With `CCNc1cccc(C)c1`, the call in experiment [1], in experiment [2], in experiment [3], in experiment [4], in experiment [5] and in [6] was inactive. Moreover, the result in experiment [7], in [8], in experiment [9] and in [10] was inactive.
Take `O=C(O)Cc1ccccc1Nc1c(Cl)cccc1Cl`: the outcome in [1], in experiment [2], in experiment [3], in [5], in experiment [6] and in experiment [7] was inactive. Moreover, the outcome in experiment [8], in experiment [9] and in experiment [10] was inactive.
In the case of `CCOC(=O)CCC(=O)OCC`, the result in [1], in [2], in experiment [3], in experiment [5], in experiment [6] and in [7] was inactive. Further, the result in [8], in [9] and in experiment [10] was inactive.
